Pf growth 96h = P. falciparum growth inhibition at 96 hours. P. falciparum luciferase reporter growth, 96 h. Potency, µM (titrated, usually from 28.7 µM), without a hit: at the highest dose activity change, negative = inhibition, actives largely listed as inhibitors. hit rate 6.9% among 320,000; active = well fitted inhibition curve with a large enough effect; inconclusive = small, poorly fitted or top-dose-only effect, or another doubt; inactive = no such curve, though single readings can be large or run the other way; also: % is scaled to controls: 0 for no effect and ±100 for the full control effect
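Compounds incubated with erythrocytes infected by luciferase-expressing P. falciparum (2% hematocrit, 0.05% parasitemia final) for 96 hours, 37 C in 5% CO2. Growth inhibition scored as decreased luciferase luminescence.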
NS1 inh = influenza NS1 inhibition. Potency, µM (highest dose often 46.1 µM), for the others: at the top dose activity, positive = more growth. hit rate 0.4% among 270,000; also: actives are rising curves; nearly all actives have a fitted effect of over 50% in size
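Growth recovery, yeast-based: influenza A NS1 expressed in S. cerevisiae causes slow growth, and suppressors are detected by OD600. The parent strain without NS1 is used as positive control.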
Pf growth 48h = inhibits P. falciparum growth in the first generation, 48 h | Potency, µM (series often up to 28.7 µM), for inactives: top-dose activity change, negative = inhibition, hits mostly inhibitors | hit rate 5.9% among 310,000 | P. falciparum luciferase growth in erythrocytes, 48 h; active = well fitted inhibition curve with a large enough effect; inconclusive = small, poorly fitted or top-dose-only effect, or another doubt; inactive = no such curve, though single readings can be large or run the other way; also: % is scaled to controls: 0 for no effect and ±100 for the full control effect
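First compound was added to culture medium, then infected red cells at 0.1% parasitemia and 2% hematocrit (final). After incubation at 37 C under 5% CO2, luciferase detection reagent was dispensed and light output recorded.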
RE007 growth inh = less growth of the S. pombe RE007 Vpr strain; S. pombe RE007 Vpr strain, BacTiter-Glo ATP luminescence, 24 h; Potency, µM (highest dose often 92.2 µM), inactives show at the highest dose activity change, negative = less growth, hits mostly inhibitors; hit rate 0.21% among 360,000; AID 651644; active = well fitted falling curve with a large enough effect; inconclusive = small, poorly fitted or top-dose-only effect; inactive = no such curve, though single readings can be large or run the other way; also: % is scaled to controls: 0 for no effect and ±100 for the full control effect; nearly all actives have a fitted effect of over 50% in size
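Fission yeast strain RE007, carrying one chromosomally integrated HIV-1 vpr copy, was seeded at OD 0.01 in PMG+AL medium with 23 nL pinned compound. After 24 h at 30 °C and 99% humidity, viability was read by BacTiter-Glo luminescence.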
SARS PLP yeast = blocks SARS-CoV papain-like protease in a yeast assay; S. cerevisiae expressing SARS-CoV PLpro, growth rescue; Potency, µM (top dose mostly 32.9 µM), for inactives: top-dose activity, positive = growth rescue, actives largely listed as activators; hit rate 0.19% among 330,000; also: 0% is about no effect; nearly all actives have a fitted effect of over 55% in size
Numbers without * were called inactive; i = inactive; ? = inconclusive; . = no result shown. An excerpt weighted towards active compounds, which were near 9.5% of everything screened. Unless noted, calls follow the shape of the full dose curve. Potency is read from the fitted curve at half-maximal effect.

SMILES	Pf growth 96h	NS1 inh	Pf growth 48h	RE007 growth inh	SARS PLP yeast
O=[N+]([O-])c1cccnc1Oc1ccc(C2SCCS2)cc1	10.4µM*	5.3%	4.65µM*	3.4%	0.5%
O=C(NCCCN1CCCC1=O)c1cccc(C(F)(F)F)c1	8.28µM*	3.3%	3.2%	3.3%	0.5%
COc1ccc(CCCc2nnc(SCC(=O)NN)o2)c(C)c1	3.1%	6.5%	?	-2.1%	-1.0%
CCOC(=O)Cc1csc(NS(=O)(=O)c2ccc(Cl)cc2)n1	8.28µM*	10.4%	?	-2.1%	-0.9%
CCOc1ccc(NC(=O)C2CC(=O)N(c3ccccc3F)C2)cc1 (stereo not given)	1.3%	-4.5%	18.9%	6.4%	-1.8%
Cc1ccc(-c2nnn(CC(=O)N(Cc3ccco3)C(C(=O)NC3CCCC3)c3cccs3)n2)o1 (stereo not given)	?	12.6%	13.1µM*	2.3%	4.3%
Cc1cc(/C=C(\C#N)C(=O)NCc2ccco2)c(C)n1-c1cccnc1	0.0%	-7.7%	-2.2%	8.6%	0.7%
COc1ccc(C)cc1S(=O)(=O)N1CCN(C(=O)c2ncoc2-c2ccccc2F)CC1	69.3%	-49.0%	13.1%	0.5%	1.7%
CCN(c1ccccc1)S(=O)(=O)c1cccc(C(=O)NCC(c2ccc(OC)cc2)N2CCCCC2)c1 (stereo not given)	.	.	.	5.5%	.
C/C(=N\NC(=O)C1CCCN(S(=O)(=O)c2ccccc2)C1)c1ccncc1 (stereo not given)	?	3.3%	-5.3%	8.9%	2.5%
Cc1ccc(C(=O)N2CCN(S(=O)(=O)N3CCCCC3)CC2)cc1	10.4µM*	-6.3%	14.4%	10.8%	?
CSc1cccc(NC(=O)C2CCCN2S(=O)(=O)c2ccc(Br)s2)c1 (stereo not given)	10.4µM*	1.9%	.	-6.1%	-15.0%
CN(C)c1nc(NC(C)(C)C)nc(SCC(=O)Nc2ccccc2)n1	-4.2%	.	14.7µM*	1.8%	-1.6%
Cc1ccc(NC(=O)CSc2nc3sc(C)cc3c(=O)n2C)cc1	9.28µM*	-38.4%	?	7.1%	-0.7%
N#Cc1cnc(SCCc2ccccc2)nc1N	18.7%	-17.6%	72.3%	-22.3%	-8.9%
S=c1[nH]c(-c2ccccc2)cn1/N=C/c1ccc(Br)cc1	?	-0.8%	?	4.3%	14.3%
O=C(CSc1nnc(-c2c[nH]c3ccccc23)o1)N(Cc1ccccc1)c1ccc(F)cc1	?	-52.6%	7.38µM*	1.7%	-25.8%
C#CCNCCS(=O)(=O)N(Cc1ccc(Br)cc1)[C@@H](CC(C)C)C(=O)O	.	.	.	0.9%	-6.6%
COc1ccc(-c2cc(OC(=O)c3ccc(F)cc3)c3c(C)oc(C)c3c(=O)c2)cc1	10.4µM*	-7.1%	?	.	-7.2%
COc1cc(/C=C/C(=O)OCC(=O)N(C)CC(=O)Nc2ccc(F)cc2)ccc1OC(F)F	-22.0%	.	?	-11.7%	-0.1%
COc1ccc(C(=O)NCCc2c[nH]c3ccccc23)cc1OC	?	9.5%	-14.5%	12.7%	-14.2%
COc1ccc(OC)c(S(=O)(=O)N2CCCC(C(=O)N3CCCCCC3)C2)c1 (stereo not given)	?	-2.2%	-12.3%	-3.4%	-4.8%
C=CCNc1nc(C(=O)OCC(=O)Nc2c(Cl)cccc2C(F)(F)F)cs1	67.6%	.	6.3%	3.0%	1.4%
O=C(NCc1ccccc1F)C(=O)NCC1CCCN1S(=O)(=O)c1cccs1 (stereo not given)	?	.	?	-7.4%	5.4%
CCOc1ccccc1Nc1nc(-c2cccnc2)cs1	0.3%	-80.1%	13.1µM*	-3.3%	-6.1%
SMILES	Pf growth 96h	NS1 inh	Pf growth 48h	RE007 growth inh	SARS PLP yeast
CCOC(=O)c1ccc(NC(=O)CN(c2ccc(C)cc2)S(=O)(=O)c2c(C)nn(C)c2C)cc1	.	11.2%	10.4µM*	-7.9%	-10.3%
Cn1cnnc1SCC(=O)NNC(=O)c1ccc(Cl)cc1	-9.2%	12.6%	11.1%	1.3%	16.6%
CCOC(=O)C1CCN(C(=O)c2cc(COc3ccc(OC)c4ccccc34)on2)CC1	2.1%	3.8%	11.7%	-3.5%	-13.3%
CC1(Cc2ccccc2F)C(=O)Nc2c(Cl)ccc(Cl)c21 (stereo not given)	.	.	.	-17.4%	.
O=C(CSc1nnc2c(n1)[nH]c1ccccc12)Nc1cccc(S(=O)(=O)N2CCOCC2)c1	14.7µM*	?	?	4.9%	-0.5%
Cc1cc(C)n(CC(=O)N2c3ccccc3Sc3ccccc32)n1	14.4%	-3.7%	?	0.2%	-14.0%
CC(=O)Nc1ccc(C(=O)CN2C(=O)NC3(CCOc4ccccc43)C2=O)c(F)c1 (stereo not given)	?	.	?	19.0%	-0.8%
COc1ccc(N2C(=O)CC(N3CCC(O)(c4cccc(C(F)(F)F)c4)CC3)C2=O)cc1 (stereo not given)	10.1%	-48.8%	0.0%	31.6µM*	-48.5%
O=C1CC(c2ccc(F)cc2)c2cc3c(cc2N1)CCC3 (stereo not given)	25.3%	-8.6%	14.7µM*	4.8%	-72.7%
O=C(CC(c1ccccc1)c1ccccc1)Nc1ncn[nH]1	5.6%	2.6%	-0.2%	-1.7%	-7.3%
O=C1/C(=N\S(=O)(=O)c2cccs2)C([n+]2ccc(CCCc3ccccc3)cc2)=C([O-])c2ccccc21	1.04µM*	10.6%	0.37µM*	1.0%	-1.4%
COCCOC(=O)C1=C(C)N(c2ccccc2)C(=S)NC1c1ccccc1C(F)(F)F (stereo not given)	?	.	-20.4%	6.8%	21.2%
Cc1cc2c(cc1C)-n1nnnc1C(N1CCN(CC(=O)NC(C)C)CC1)C(=O)N2 (stereo not given)	.	.	.	-2.4%	.
COC(=O)c1c(NC(=O)CN2CCN(C(=O)c3ccco3)CC2)c2c(C)cccc2n1C	.	-2.7%	?	-6.7%	-8.1%
CC(C)Oc1ccc2c(c1)OC(c1ccccc1)(C(F)(F)F)NC2=O (stereo not given)	0.185µM*	5.9%	0.828µM*	-6.0%	1.4%
O=C(O)CCCC(=O)N1N=C(c2ccccc2)CC1c1ccc2c(c1)OCO2 (stereo not given)	?	?	?	-20.7%	1.9%
CCCCN(CC)CCNC(=O)c1cc2c(=O)[nH]c3ccc(C)cc3c2s1	8.3%	-0.2%	8.28µM*	0.5%	-0.4%
O=C(Nc1ccc2ccccc2c1)c1ccc(Cl)cc1	5.22µM*	13.4%	221.7%	0.3%	12.8%
CC(C)NC(=O)c1onc(CSc2ccc(F)cc2)c1C(=O)NC(C)C	9.28µM*	.	4.65µM*	-8.8%	-0.9%
Cc1cc(NC(=O)CSc2nc3c([nH]c4ccccc43)c(=O)n2-c2cccc(C(F)(F)F)c2)no1	9.28µM*	4.4%	11.7µM*	1.2%	16.5%
CN(C(=O)Nc1ccccc1)C1CCS(=O)(=O)C1 (stereo not given)	2.33µM*	8.9%	-6.1%	15.7%	-21.5%
Cc1cccc(OCc2nc(-c3nonc3N)no2)c1C	?	-5.8%	63.0%	10.2%	-8.9%
CCOC(=O)C1CCN(C(=O)COc2ccc(S(=O)(=O)N3CCCC3)cc2C)CC1	3.29µM*	-4.1%	-21.0%	-1.9%	0.5%

Source: PubChem (National Center for Advancing Translational Sciences (NCATS))
